PubChem BioAssay (NCATS)
Records with an inconclusive call do not appear. Active and inactive are the calls of the source. Unless noted, calls follow the shape of the dose curve; as a rule, active = well fitted cell-killing curve with a large enough effect; inconclusive = small, poorly fitted or top-dose-only effect; inactive = flat fitted curve, though single readings scatter.

Experiments:
[1] = Cell Viability - LYMP2-025 (AID 976);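 also: series mostly up to about 92 µM; plate controls were DMSO only for no effect and tetraoctylammonium bromide control for full effect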
In short: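 Seed 2500 LYMP2-025 cells/well; 5 hr at 37 C; add compound; 24 hr at 37 C; add CellTiter-Glo; 30 min RT; read luminescence. AC50 from Hill-modelled concentration-response.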

[2] = Cell Viability - LYMP2-002 (AID 977);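 also: series mostly up to about 92 µM; plate controls were DMSO only for no effect and 92 µM tetraoctylammonium bromide for full effect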
In short: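 Luminescent ATP readout (CellTiter-Glo, 30 min room temperature) after 24 h compound exposure at 37 C of a human lymphoblastoid line, 2500 cells/well. AC50 values derived by standard Hill fitting of qHTS concentration-response data.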

[3] = Cell Viability - LYMP2-006 (AID 978); also: series mostly up to about 92 µM; % is scaled to controls: 0 for no effect and ±100 for the full control effect; nearly all actives have a fitted effect of over 60% in size
In short: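 Concentration-dependent loss of intracellular ATP in a human lymphoblastoid line after 24 hr treatment at 37 C was measured by CellTiter-Glo luminescence, with AC50 values obtained from standard Hill-equation modelling.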

[4] = Cell Viability - LYMP2-007 (AID 979);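 also: cells exposed to compound for 24 h before reading; 0% = DMSO only and the negative end = 92 µM tetraoctylammonium bromide; nearly all actives have a fitted effect of over 60% in size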
In short: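 Luminescent ATP signal (CellTiter-Glo) serves as the viability read-out after 24 hr compound treatment of lymphoblastoid cells in complete medium at 37 C. Concentration-response data were fitted to the Hill equation to give AC50 values.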

[5] = Cell Viability - LYMP2-008 (AID 980); also: % is scaled to controls: 0 for no effect and ±100 for the full control effect; nearly all actives have a fitted effect of over 60% in size
In short: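 qHTS, human lymphoblastoid line, 2500 cells/well; 5 hr preincubation, 24 hr compound, 37 C. CellTiter-Glo ATP luminescence. AC50 via Hill equation. Tetraoctylammonium bromide positive control.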

[6] = Cell Viability - LYMP2-010 (AID 981); also: % is scaled to controls: 0 for no effect and ±100 for the full control effect; nearly all actives have a fitted effect of over 55% in size
In short: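 Luminescent ATP signal (CellTiter-Glo) served as the viability read-out. Cells of the human lymphoblastoid line were treated with compound over a concentration range for 24 hours at 37 C, and AC50 values came from Hill-equation modeling.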

[7] = Cell Viability - LYMP2-012 (AID 982);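 also: cellular ATP by luciferase luminescence where a drop means cytotoxicity; cells exposed to compound for one day before reading; 0% = DMSO only and full loss = 92 µM tetraoctylammonium bromide; nearly all actives have a fitted effect of over 55% in size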
[8] = Cell Viability - LYMP2-014 (AID 983);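 also: series mostly up to about 92 µM; plate controls were DMSO only for no effect and 92 µM tetraoctylammonium bromide for full effect; nearly all actives have a fitted effect of over 50% in size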
In short: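 Luminescent ATP signal (CellTiter-Glo, 30 min at room temperature) serves as the viability read-out after 24 hr compound exposure at 37 C. Cells were seeded at 2500 per well and settled 5 hr beforehand.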

[9] = Cell Viability - LYMP2-016 (AID 984); also: % is scaled to controls: 0 for no effect and ±100 for the full control effect; nearly all actives have a fitted effect of over 55% in size
In short: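 Acute toxicity in a Coriell human lymphoblastoid line is scored as loss of intracellular ATP over 24 h of treatment in complete medium. CellTiter-Glo signal is fitted across concentrations with the Hill equation to give AC50.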

[10] = Cell Viability - LYMP2-018 (AID 985);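 also: plate controls were DMSO only for no effect and tetraoctylammonium bromide at 92 µM for full effect; nearly all actives have a fitted effect of over 50% in size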
In short: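 Luminescent ATP signal (CellTiter-Glo, read after 30 min at room temperature) reports viable cells after 24 hr compound treatment at 37 C. Concentration-response data were fitted to the standard Hill equation for AC50.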

[11] = Cell Viability - LYMP2-020 (AID 986);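 also: series mostly up to about 92 µM; plate controls were DMSO only for no effect and tetraoctylammonium bromide at 92 µM for full effect; nearly all actives have a fitted effect of over 55% in size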
In short: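 Luminescent ATP signal (CellTiter-Glo, 30 min at room temperature) is the read-out after 24 h compound treatment of lymphoblastoid cells at 37 C. AC50 values come from Hill-equation fits across concentrations.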

[12] = Cell Viability - LYMP2-022 (AID 987)
In short: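 qHTS: human lymphoblastoid cells 2500/well; 5 hr 37 C; cpd added; 24 hr 37 C; CellTiter-Glo, 30 min RT; luminescence. AC50 via Hill fit; tetraoctylammonium bromide positive ctrl.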

[13] = Cell Viability - LYMP2-024 (AID 988);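 also: plate controls were DMSO only for no effect and 92 µM tetraoctylammonium bromide for full effect; nearly all actives have a fitted effect of over 60% in size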
In short: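 Steps: seed 2500 cells/well, 5 hr 37 C; add compound, 24 hr 37 C; add CellTiter-Glo, 30 min room temperature; read luminescence. AC50 derived by Hill modelling of concentration-dependent ATP loss.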

[14] = Cell Viability - LYMP2-026 (AID 989); also: % is scaled to controls: 0 for no effect and ±100 for the full control effect; nearly all actives have a fitted effect of over 50% in size
In short: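 Luminescent ATP signal (CellTiter-Glo, 30 min room temperature) measures viable lymphoblastoid cells after 24 hr compound treatment at 37 C. Decreased ATP reflects acute toxicity; AC50 values come from Hill-equation modeling.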

[15] = Cell Viability - LYMP1-002 - Assay at 24 hr (AID 993); also: % is scaled to controls: 0 for no effect and ±100 for the full control effect
In short: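 Cells plated 2500/well, 5 hr 37 C; compounds added, 24 hr 37 C; CellTiter-Glo added, 30 min RT; luminescence read. Tetraoctylammonium bromide positive control. Hill-equation AC50.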

[16] = Cell Viability - LYMP1-002 - Assay at 40 hr (AID 994)
In short: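 Luminescent ATP signal served as the viability readout, with decreases taken as toxicity. Cells were treated with compounds across a concentration range for 40 hours at 37 C, and AC50 values came from standard Hill modeling.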

[17] = qHTS Assay for Identification of Small Molecule Inducers of Hypoxia Response (AID 2120; active = well fitted curve in the direction sought with a large enough effect in the signal ratio, with a control signal flat, not every such curve was filed as active; the % refers to the signal ratio; also: 0% is about no effect)
In short: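 ME-180 HRE-bla cells plated in Opti-MEM/0.5% dialyzed FBS, rested 4-5 h, then dosed with compound titrations by pin tool. After 17 h at 37 degrees C, CCF4 dye loaded 2.5 h at RT; 460/530 nm ratio gave %Activity and AC50.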

[18] = target: Androgen receptor (Homo sapiens) (UniProt P10275); assay: qHTS assay for small molecule agonists of androgen receptor signaling (AID 588515; active = well fitted curve in the direction sought with a large enough effect in the signal ratio, with a control signal flat; the % refers to the signal ratio; also: % is scaled to controls: 0 for no effect and ±100 for the full control effect); conditions: AR-UAS-bla HEK293, beta-lactamase ratio, agonist 16 h; hits give high values
Sequence of Androgen receptor (Homo sapiens) (P10275 whole entry, looked up): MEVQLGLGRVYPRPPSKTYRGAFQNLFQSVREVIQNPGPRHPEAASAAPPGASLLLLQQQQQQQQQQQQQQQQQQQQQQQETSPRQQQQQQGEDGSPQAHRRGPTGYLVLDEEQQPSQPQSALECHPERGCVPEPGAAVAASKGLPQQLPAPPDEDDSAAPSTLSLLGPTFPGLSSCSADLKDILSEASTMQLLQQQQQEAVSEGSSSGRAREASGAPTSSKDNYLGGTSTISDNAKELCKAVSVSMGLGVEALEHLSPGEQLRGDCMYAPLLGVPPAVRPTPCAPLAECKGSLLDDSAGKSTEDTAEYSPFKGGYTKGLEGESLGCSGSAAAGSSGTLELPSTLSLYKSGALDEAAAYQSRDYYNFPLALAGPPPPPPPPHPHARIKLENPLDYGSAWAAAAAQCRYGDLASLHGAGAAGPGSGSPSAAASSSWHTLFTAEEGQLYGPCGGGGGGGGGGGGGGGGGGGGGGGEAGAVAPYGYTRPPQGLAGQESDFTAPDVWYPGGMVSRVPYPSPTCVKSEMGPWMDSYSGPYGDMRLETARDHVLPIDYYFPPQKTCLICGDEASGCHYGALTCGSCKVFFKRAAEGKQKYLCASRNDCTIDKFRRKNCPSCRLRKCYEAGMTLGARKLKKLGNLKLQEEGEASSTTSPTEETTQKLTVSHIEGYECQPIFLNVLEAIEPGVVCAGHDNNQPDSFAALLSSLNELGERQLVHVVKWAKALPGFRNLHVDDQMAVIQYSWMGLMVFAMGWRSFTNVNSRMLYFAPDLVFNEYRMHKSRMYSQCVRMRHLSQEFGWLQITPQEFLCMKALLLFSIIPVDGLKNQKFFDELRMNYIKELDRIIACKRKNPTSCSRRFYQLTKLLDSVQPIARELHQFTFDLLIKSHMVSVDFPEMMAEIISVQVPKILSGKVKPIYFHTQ
In short: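 EC50 and efficacy came from Hill fits of titrations (up to 92 uM) normalized to 30 nM R1881 as 100% and DMSO as 0%. Compound exposure was 16 h at 37 C on AR-UAS-bla HEK293 cells, with a 405/460/530 nm CCF4 fluorescence read.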

CCCOCC(C)OCC(C)O (stereo not given)
inactive: Potency [1] | Potency [2] | Potency [3] | Potency [4] | Potency [5] | Potency [6] | Potency [7] | Potency [8] | Potency [9] | Potency [10] | Potency [11] | Potency [12] | Potency [13] | outcome [14] | Potency [15] | Potency [16] | outcome [17] | activation [18] 12.1%

CCCOCC(C)O (stereo not given)
inactive: Potency [1] | Potency [2] | Potency [3] | Potency [4] | Potency [5] | Potency [6] | Potency [7] | Potency [8] | Potency [10] | Potency [11] | Potency [12] | Potency [13] | outcome [14] | Potency [15] | Potency [16] | outcome [17] | activation [18] -4.67%

CCC(C)=O
inactive: Potency [1] | Potency [2] | Potency [3] | Potency [4] | Potency [5] | Potency [6] | Potency [7] | Potency [8] | Potency [9] | Potency [10] | Potency [11] | Potency [12] | Potency [13] | outcome [14] | Potency [15] | Potency [16] | outcome [17]

O=C(Cl)c1ccccc1[N+](=O)[O-]
inactive: Potency [1] | Potency [2] | Potency [3] | Potency [4] | Potency [5] | Potency [6] | Potency [7] | Potency [9] | Potency [10] | Potency [11] | Potency [12] | Potency [13] | outcome [14] | Potency [15] | Potency [16] | outcome [17] | activation [18] 6.98%

CC(=O)c1ccc([N+](=O)[O-])cc1
inactive: Potency [1] | Potency [2] | Potency [3] | Potency [4] | Potency [5] | Potency [6] | Potency [7] | Potency [8] | Potency [9] | Potency [10] | Potency [11] | Potency [12] | Potency [13] | outcome [14] | Potency [15] | Potency [16] | outcome [17]

Cc1cccc(C)c1[N+](=O)[O-]
inactive: Potency [1] | Potency [2] | Potency [3] | Potency [4] | Potency [5] | Potency [6] | Potency [7] | Potency [8] | Potency [9] | Potency [10] | Potency [11] | Potency [12] | Potency [13] | outcome [14] | Potency [15] | Potency [16] | outcome [17]

CC(=O)c1cc(C)oc1C
inactive: Potency [1] | Potency [2] | Potency [4] | Potency [5] | Potency [6] | Potency [7] | Potency [8] | Potency [9] | Potency [10] | Potency [11] | Potency [12] | Potency [13] | outcome [14] | Potency [15] | Potency [16] | outcome [17] | activation [18] -1.32%

ON=C1CCCCC1
inactive: Potency [1] | Potency [2] | Potency [3] | Potency [4] | Potency [5] | Potency [6] | Potency [7] | Potency [8] | Potency [9] | Potency [10] | Potency [11] | Potency [12] | Potency [13] | outcome [14] | Potency [15] | Potency [16] | outcome [17]

S=C([S-])NCCNC(=S)[S-].[Zn+2]
inactive: Potency [1] | Potency [2] | Potency [3] | Potency [4] | Potency [5] | Potency [6] | Potency [7] | Potency [8] | Potency [9] | Potency [10] | Potency [11] | Potency [12] | Potency [13] | outcome [14] | Potency [15] | Potency [16] | outcome [17]

N#CCc1ccccc1[N+](=O)[O-]
inactive: Potency [1] | Potency [2] | Potency [3] | Potency [4] | Potency [5] | Potency [6] | Potency [7] | Potency [8] | Potency [9] | Potency [10] | Potency [11] | Potency [12] | Potency [13] | outcome [14] | Potency [15] | Potency [16] | outcome [17]

Cc1ccc(C)c([N+](=O)[O-])c1
inactive: Potency [1] | Potency [2] | Potency [3] | Potency [4] | Potency [5] | Potency [6] | Potency [7] | Potency [8] | Potency [9] | Potency [10] | Potency [11] | Potency [12] | Potency [13] | outcome [14] | Potency [15] | Potency [16] | outcome [17]

CCCCCCCCN
inactive: Potency [1] | Potency [2] | Potency [3] | Potency [4] | Potency [5] | Potency [6] | Potency [7] | Potency [8] | Potency [9] | Potency [10] | Potency [11] | Potency [12] | Potency [13] | outcome [14] | Potency [15] | Potency [16] | outcome [17]
